Data as given in PubChem BioAssay (NCATS).
A number with no mark means an inactive call. Results filed as inconclusive are left out. Calls of active or inactive are those of the source. Unless noted, the call rests on the fitted dose curve; in most records, active means well fitted curve in the direction sought with a large enough effect; inconclusive means small, poorly fitted or top-dose-only effect, or another doubt; inactive means no such curve, though single readings can be large; an effect the other way counts as inactive or inconclusive.

Legend:
[1] = Validation of Assay for Modulators of Lamin A Splicing (AID 1459; active means well fitted curve in the direction sought with a large enough effect in the signal ratio; the % refers to the signal ratio;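 further: cells exposed to compound for two days before reading; 0% is about no effect; ratio rise marks activators and ratio drop marks inhibitors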)
How it was run: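 HeLa S3 lamin A-EGFP/DsRed2 stable clone, 600 cells/well, Opti-MEM 2% FBS; compounds by pin tool; 48 hrs, 37 °C/5% CO2; Acumen 488 nm scan, objects 10-100 um; GFP/RFP intensity ratio.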

[2] = target: DNA repair nuclease/redox regulator APEX1 (Homo sapiens) (UniProt P27695); test: qHTS Validation Assay for Inhibitors of the Human Apurinic/apyrimidinic Endonuclease 1 (APE1) (AID 1705;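 further: TAMRA fluorescence gain over two minutes as APE1 cuts a quenched THF abasic duplex; on the % scale 0 is the no-effect control and ±100 the full control effect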)
How it was run: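 qHTS, 1536-well. APE1 + cpd 15 min RT → 50 nM TAMRA/BHQ-2 THF-abasic dsDNA substrate → kinetic fluorescence, 3 reads/60 s; delta(read3−read1) = reaction progress. No-enzyme buffer = negative control.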

[3] = Counterscreen for APE1 Inhibitors: Fluorescent Dye Displacement Validation Assay (AID 1707);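 further: plate controls were ThO with dsDNA and no compound for no effect and ThO without dsDNA for full effect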
How it was run: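 Counterscreen flags promiscuous DNA binders: compounds displacing ThO from duplex DNA (abasic THF site, 50 nM) reduce 540 nm emission (480 nm excitation). ThO 250 nM final; Tris-HCl pH 7.5 with NaCl, MgCl2 and Tween-20.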

[4] = target: Ferritin light chain (Equus caballus) (UniProt P02791); test: qHTS Validation Assay for Identification of Novel General Anesthetics (AID 2323); further: on the % scale 0 is the no-effect control and ±100 the full control effect
How it was run: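 Fluorescence at 535 nm (excitation 380 nm) reported loss of 1-AMA binding to horse-spleen apoferritin (10 uM) in PBS with 50% saturated 1-aminoanthracene, after 10 min room-temperature incubation with compound; values from Hill fits of normalized response.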

[5] = target: ATP-dependent DNA helicase Q1 (Homo sapiens) (UniProt P46063); test: qHTS Validation Assay for Inhibitors of RecQ-Like Dna Helicase 1 (RECQ1) (AID 2353);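 further: plate controls were DMSO vehicle for no effect and enzyme-free control for full effect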
How it was run: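 RECQ1T1 50 nM; forked duplex (20 bp + 30-nt ss tails) 200 nM, ATP 2 mM final; pH 8.0, 2 mM MgCl2, 2.5 ug/ml poly(dI-dC); 15 min compound preincubation; discontinuous kinetic read over 2 h at RT.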

[6] = Quantitative high throughput screen for delayed death inhibitors of the malarial parasite plastid, 96 hour incubation (AID 488745); further: potency means the concentration at half of the fitted maximal effect; nearly all actives have a fitted effect of over 70% in size
How it was run: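 Readout is firefly luciferase luminescence from an integrated reporter in P. falciparum; lower signal marks inhibited growth. Cultures at 2% hematocrit and 0.1% parasitemia were treated with compound across two generations (96 h, 37 C, 5% CO2).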

[7] = Quantitative high throughput screen for delayed death inhibitors of the malarial parasite plastid, 48 hour incubation (AID 488752); further: potency means the concentration at half of the fitted maximal effect; nearly all actives have a fitted effect of over 65% in size
How it was run: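 First, compound was pinned into RPMI 1640 medium containing 0.5% Albumax. Next, reporter-parasite-infected erythrocytes were added to 2% hematocrit and 0.1% parasitemia. After 48 h at 37 C under 5% CO2, luciferase detection reagent was added and luminescence read.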

[8] = target: M-phase phosphoprotein 8 (Homo sapiens) (UniProt Q99549); test: qHTS Validation Assay for Inhibitors for MPP8 Chromodomain Interactions with Methylated Histone Tails (AID 488949);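 further: 50 nM MPP8 with 50 nM peptide preformed then compounds added for 30 min; AlphaScreen signal from MPP8 chromodomain bound to biotinylated H3K9me3 peptide; top concentration of the series differs between compounds; on the % scale 0 is the no-effect control and ±100 the full control effect; nearly all actives have a fitted effect of over 55% in size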
How it was run: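 50 nM MPP8 + 50 nM b-H3K9me3 peptide, PBS pH 7.4/0.01% Tween-20, 30 min RT; + cpd 30 min RT; + AlphaScreen donor/Ni-chelate acceptor beads 10 ug/mL final, 30 min dark; luminescence read.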

[9] = target: Transient receptor potential cation channel subfamily V member 1 (Homo sapiens) (UniProt Q8NER1); test: HTS Assay for Compounds that Act as Enhancers of the Vanilloid Receptor 1 (AID 488979); further: 0% is about no effect
How it was run: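 Calcium influx kinetics via Fluo-8 (480/520 nm) in TRPV1-expressing cells, 2000/well cultured overnight at 35.5C. Compound-alone read 3 min (agonist phase), followed by EC20 capsaicin challenge for 2 min (enhancer phase).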

[10] = target: ATP-dependent 6-phosphofructokinase (Trypanosoma brucei brucei) (UniProt O15648); test: qHTS Assay to Find Inhibitors of T. brucei phosphofructokinase: hit validation (AID 492961);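 further: luminescence reports ADP formed as PFK phosphorylates fructose-6-phosphate with ATP; on the % scale 0 is the no-effect control and ±100 the full control effect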
How it was run: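 ADP-Glo luminescence read-out of ADP formed by 1.25 nM PFK from 0.1 mM ATP and 0.5 mM F6P (TEA pH 8.0, 45 min, RT). Compounds titrated; activity normalized to no-enzyme and full-enzyme controls.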

[11] = target: Thyrotropin-releasing hormone receptor (Homo sapiens) (UniProt P34981); test: qHTS for Small Molecule Agonists and Allosteric Enhancers of Human TRH Receptor: Validation Screen for Agonists (AID 493127;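 active means calcium activation more than 3 SD above the typical response in the agonist read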;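 further: intracellular calcium rise by fluo-8 fluorescence before TRH EC20 addition; 0% is about no effect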); details: TRH receptor agonist cell assay; at 2 µM; stronger effect = higher value
How it was run: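 Compounds are added by online pintool to dye-loaded TRHR cells while fluorescence is recorded every second. A rise in calcium signal during the agonist read marks activation; a later 10 nM TRH addition (EC20) serves the separate enhancer mode.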

[12] = target: Galactokinase (Homo sapiens) (UniProt P51570); test: qHTS Validation Assay for Inhibitors of Human Galactokinase (GALK) (AID 493189); further: 0% is about no effect
How it was run: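 5 nM GALK / 100 uM galactose / 35 uM ATP, 20 mM HEPES pH8.0, 5 mM MgCl2, 60 mM NaCl, 1 mM DTT, 0.01% BSA (final). RT 1 h; Kinase-Glo Plus luminescence.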

[13] = target: Luciferin 4-monooxygenase (Photinus pyralis) (UniProt P08659); test: Biochemical firefly luciferase enzyme assay for NPC (AID 624030);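 further: purified P. pyralis luciferase at 10 nM with luciferin and ATP substrate; 0% = DMSO and -100% = full luciferase inhibition by PTC124 control; nearly all actives have a fitted effect of over 70% in size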
How it was run: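 Direct inhibition of firefly luciferase enzyme (10 nM final, 50 mM Tris Acetate) assessed by luminescence within 5 minutes. Percent activity scaled between DMSO and PTC124 positive control, with concentration-effect curves classified by fit quality and response.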

[14] = S16 Schwann cell viability assay (CellTiter-Glo assay) (AID 624031);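 further: cellular ATP luminescence as a viability measure; plate controls were DMSO-treated cells for no effect and cell-free wells for full effect; nearly all actives have a fitted effect of over 70% in size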
How it was run: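 Untransfected S16 rat Schwann cells; compound 24 h, 37 °C/5% CO2; CellTiter-Glo ATP luminescence. % activity vs no-cell wells and DMSO controls (0%); concentration-effect curves classed by r2, response magnitude, activity.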

[15] = S16 Schwann cell PMP22 intronic element beta-lactamase assay (AID 624044; calls by dose curve;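 further: 0% = DMSO and -100% = potassium clavulanate positive control; nearly all actives have a fitted effect of over 15% in size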)
How it was run: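 Beta-lactamase reporter under a PMP22 intronic regulatory element in stable S16 rat Schwann cells; 24 h compound exposure. 460 nm blue signal normalized between DMSO (0%) and potassium clavulanate, with 535 nm FRET tracking viability; curves classed by r2 and response.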

[16] = qHTS profiling for inhibitors of Plasmodium falciparum proliferation (AID 504749); further: potency means the concentration at half of the fitted maximal effect; nearly all actives have a fitted effect of over 60% in size; details: P. falciparum in erythrocytes, SYBR Green DNA, 72 h
How it was run: (§1)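 SYBR Green fluorescence of parasite DNA, read after lysis and overnight dark incubation, measured growth over 72 h in erythrocyte culture at 0.3% parasitemia and 2.5% hematocrit. Data normalised to DMSO and 0.29 uM artemisinin, with plate-drift correction.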

3D7 = test: as above; details: P. falciparum in erythrocytes, SYBR Green DNA, 72 h; series mostly up to 28.7 µM
How it was run: as §1

7G8 = test: as above; details: P. falciparum in erythrocytes, SYBR Green DNA, 72 h; series mostly up to 28.7 µM
How it was run: as §1

AA1029 = test: as above; details: P. falciparum in erythrocytes, SYBR Green DNA, 72 h; series mostly up to 28.7 µM
How it was run: as §1

AS120 = test: as above; details: P. falciparum in erythrocytes, SYBR Green DNA, 72 h; series mostly up to 28.7 µM
How it was run: as §1

ATS189 = test: as above; details: P. falciparum in erythrocytes, SYBR Green DNA, 72 h; series mostly up to 28.7 µM
How it was run: as §1

ATS95 = test: as above; details: P. falciparum in erythrocytes, SYBR Green DNA, 72 h; series mostly up to 28.7 µM
How it was run: as §1

C2A = test: as above; details: P. falciparum in erythrocytes, SYBR Green DNA, 72 h; series mostly up to 28.7 µM
How it was run: as §1

CP185 = test: as above; details: P. falciparum in erythrocytes, SYBR Green DNA, 72 h; series mostly up to 28.7 µM
How it was run: as §1

CP191 = test: as above; details: P. falciparum in erythrocytes, SYBR Green DNA, 72 h; series mostly up to 28.7 µM
How it was run: as §1

CP192 = test: as above; details: P. falciparum in erythrocytes, SYBR Green DNA, 72 h; series mostly up to 28.7 µM
How it was run: as §1

CP194 = test: as above; details: P. falciparum in erythrocytes, SYBR Green DNA, 72 h; series mostly up to 28.7 µM
How it was run: as §1

CP201 = test: as above; details: P. falciparum in erythrocytes, SYBR Green DNA, 72 h; series mostly up to 28.7 µM
How it was run: as §1

CP203 = test: as above; details: P. falciparum in erythrocytes, SYBR Green DNA, 72 h; series mostly up to 28.7 µM
How it was run: as §1

CP211 = test: as above; details: P. falciparum in erythrocytes, SYBR Green DNA, 72 h; series mostly up to 28.7 µM
How it was run: as §1

CP215 = test: as above; details: P. falciparum in erythrocytes, SYBR Green DNA, 72 h; series mostly up to 28.7 µM
How it was run: as §1

CP217 = test: as above; details: P. falciparum in erythrocytes, SYBR Green DNA, 72 h; series mostly up to 28.7 µM
How it was run: as §1

CP237 = test: as above; details: P. falciparum in erythrocytes, SYBR Green DNA, 72 h; series mostly up to 28.7 µM
How it was run: as §1

CP238 = test: as above; details: P. falciparum in erythrocytes, SYBR Green DNA, 72 h; series mostly up to 28.7 µM
How it was run: as §1

CP247 = test: as above; details: P. falciparum in erythrocytes, SYBR Green DNA, 72 h; series mostly up to 28.7 µM
How it was run: as §1

Sequence of ATP-dependent 6-phosphofructokinase (Trypanosoma brucei brucei) (O15648 whole entry, looked up): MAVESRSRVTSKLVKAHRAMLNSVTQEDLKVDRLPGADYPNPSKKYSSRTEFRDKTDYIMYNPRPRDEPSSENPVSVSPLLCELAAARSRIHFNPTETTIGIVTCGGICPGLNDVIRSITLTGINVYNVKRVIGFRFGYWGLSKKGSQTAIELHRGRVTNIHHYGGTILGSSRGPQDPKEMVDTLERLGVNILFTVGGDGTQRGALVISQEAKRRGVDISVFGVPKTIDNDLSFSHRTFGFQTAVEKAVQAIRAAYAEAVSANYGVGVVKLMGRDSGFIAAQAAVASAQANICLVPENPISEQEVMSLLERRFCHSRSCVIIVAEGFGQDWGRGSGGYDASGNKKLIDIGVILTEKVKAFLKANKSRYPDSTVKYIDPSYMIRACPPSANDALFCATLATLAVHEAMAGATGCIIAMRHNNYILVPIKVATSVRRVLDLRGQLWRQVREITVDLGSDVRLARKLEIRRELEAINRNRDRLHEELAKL
Sequence of Ferritin light chain (Equus caballus) (P02791 2-175 limits assumed): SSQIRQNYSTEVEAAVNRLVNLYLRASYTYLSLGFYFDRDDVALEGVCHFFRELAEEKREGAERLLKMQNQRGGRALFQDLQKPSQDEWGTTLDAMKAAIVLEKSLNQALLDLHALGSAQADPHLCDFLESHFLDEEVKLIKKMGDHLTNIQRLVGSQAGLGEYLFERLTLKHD
Sequence of Galactokinase (Homo sapiens) (P51570 whole entry, looked up): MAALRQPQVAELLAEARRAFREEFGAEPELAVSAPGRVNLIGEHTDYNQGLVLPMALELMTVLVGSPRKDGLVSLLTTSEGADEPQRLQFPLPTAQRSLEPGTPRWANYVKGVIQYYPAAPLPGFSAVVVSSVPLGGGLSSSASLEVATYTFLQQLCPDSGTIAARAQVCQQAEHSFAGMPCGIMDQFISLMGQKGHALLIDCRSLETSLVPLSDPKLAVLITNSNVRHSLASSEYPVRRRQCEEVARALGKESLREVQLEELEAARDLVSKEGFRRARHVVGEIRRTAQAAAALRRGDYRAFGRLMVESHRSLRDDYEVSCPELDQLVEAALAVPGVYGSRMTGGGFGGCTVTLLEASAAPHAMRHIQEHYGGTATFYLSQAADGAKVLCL
Sequence of Thyrotropin-releasing hormone receptor (Homo sapiens) (P34981 whole entry, looked up): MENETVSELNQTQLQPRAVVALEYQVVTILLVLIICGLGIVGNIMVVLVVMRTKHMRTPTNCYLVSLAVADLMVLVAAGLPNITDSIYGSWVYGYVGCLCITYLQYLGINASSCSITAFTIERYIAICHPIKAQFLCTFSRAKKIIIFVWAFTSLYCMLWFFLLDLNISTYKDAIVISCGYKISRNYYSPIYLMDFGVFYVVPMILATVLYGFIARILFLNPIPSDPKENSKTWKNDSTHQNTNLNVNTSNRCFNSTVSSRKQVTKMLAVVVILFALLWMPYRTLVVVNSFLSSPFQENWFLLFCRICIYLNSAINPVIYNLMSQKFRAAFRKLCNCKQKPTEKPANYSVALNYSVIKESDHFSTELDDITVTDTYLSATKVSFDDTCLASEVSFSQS
Sequence of DNA repair nuclease/redox regulator APEX1 (Homo sapiens) (P27695 whole entry, looked up): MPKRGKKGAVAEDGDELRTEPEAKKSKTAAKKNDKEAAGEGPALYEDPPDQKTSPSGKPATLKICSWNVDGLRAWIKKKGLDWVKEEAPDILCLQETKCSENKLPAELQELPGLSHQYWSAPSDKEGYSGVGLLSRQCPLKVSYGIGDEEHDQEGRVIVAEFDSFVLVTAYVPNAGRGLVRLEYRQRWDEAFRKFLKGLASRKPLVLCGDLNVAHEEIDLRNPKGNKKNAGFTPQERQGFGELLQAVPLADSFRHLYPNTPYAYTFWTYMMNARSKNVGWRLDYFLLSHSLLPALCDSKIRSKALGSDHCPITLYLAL
Sequence of M-phase phosphoprotein 8 (Homo sapiens) (Q99549 whole entry, looked up): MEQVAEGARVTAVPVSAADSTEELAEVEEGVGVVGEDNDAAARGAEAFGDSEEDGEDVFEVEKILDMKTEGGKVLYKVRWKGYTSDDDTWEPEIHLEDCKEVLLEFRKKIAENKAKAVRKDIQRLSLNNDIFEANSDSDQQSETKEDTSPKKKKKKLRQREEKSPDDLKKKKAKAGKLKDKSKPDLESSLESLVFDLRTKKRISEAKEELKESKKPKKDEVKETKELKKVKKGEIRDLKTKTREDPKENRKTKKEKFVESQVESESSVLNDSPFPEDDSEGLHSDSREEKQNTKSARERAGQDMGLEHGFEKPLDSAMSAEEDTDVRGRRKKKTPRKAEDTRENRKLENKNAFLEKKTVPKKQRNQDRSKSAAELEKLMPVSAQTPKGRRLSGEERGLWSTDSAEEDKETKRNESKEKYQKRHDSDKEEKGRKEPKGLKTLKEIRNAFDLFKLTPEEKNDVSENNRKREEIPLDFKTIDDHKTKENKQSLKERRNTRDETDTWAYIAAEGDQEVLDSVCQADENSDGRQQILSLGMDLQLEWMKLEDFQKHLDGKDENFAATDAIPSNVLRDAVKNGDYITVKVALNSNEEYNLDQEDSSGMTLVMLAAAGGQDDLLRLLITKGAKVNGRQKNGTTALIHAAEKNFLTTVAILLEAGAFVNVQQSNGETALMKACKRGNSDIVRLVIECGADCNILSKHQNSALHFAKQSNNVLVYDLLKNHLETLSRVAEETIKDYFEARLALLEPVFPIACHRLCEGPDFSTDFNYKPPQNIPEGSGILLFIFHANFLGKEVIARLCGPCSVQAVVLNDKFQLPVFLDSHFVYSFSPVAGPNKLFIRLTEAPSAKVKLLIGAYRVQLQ
Sequence of Transient receptor potential cation channel subfamily V member 1 (Homo sapiens) (Q8NER1 whole entry, looked up): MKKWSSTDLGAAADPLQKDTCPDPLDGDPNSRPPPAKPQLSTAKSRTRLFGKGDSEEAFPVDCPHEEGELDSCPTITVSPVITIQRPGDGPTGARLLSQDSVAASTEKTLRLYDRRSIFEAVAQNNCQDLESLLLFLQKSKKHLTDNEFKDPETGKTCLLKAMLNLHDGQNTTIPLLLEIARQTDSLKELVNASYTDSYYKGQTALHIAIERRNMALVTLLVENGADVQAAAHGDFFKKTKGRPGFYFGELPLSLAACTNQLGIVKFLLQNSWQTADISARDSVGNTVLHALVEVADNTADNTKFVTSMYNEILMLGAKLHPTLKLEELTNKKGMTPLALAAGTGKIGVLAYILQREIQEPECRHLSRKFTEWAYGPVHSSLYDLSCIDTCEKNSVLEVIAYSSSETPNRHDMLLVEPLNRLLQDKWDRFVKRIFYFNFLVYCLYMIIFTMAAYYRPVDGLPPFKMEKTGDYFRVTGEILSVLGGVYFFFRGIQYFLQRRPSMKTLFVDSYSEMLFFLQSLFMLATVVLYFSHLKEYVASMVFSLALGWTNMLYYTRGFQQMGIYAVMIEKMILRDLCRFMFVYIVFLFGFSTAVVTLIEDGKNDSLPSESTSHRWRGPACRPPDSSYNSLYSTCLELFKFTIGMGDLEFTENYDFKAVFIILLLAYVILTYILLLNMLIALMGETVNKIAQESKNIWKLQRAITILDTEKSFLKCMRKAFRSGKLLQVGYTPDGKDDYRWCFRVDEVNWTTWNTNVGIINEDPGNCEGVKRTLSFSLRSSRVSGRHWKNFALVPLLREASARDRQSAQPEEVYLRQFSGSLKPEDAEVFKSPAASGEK
Sequence of ATP-dependent DNA helicase Q1 (Homo sapiens) (P46063 whole entry, looked up): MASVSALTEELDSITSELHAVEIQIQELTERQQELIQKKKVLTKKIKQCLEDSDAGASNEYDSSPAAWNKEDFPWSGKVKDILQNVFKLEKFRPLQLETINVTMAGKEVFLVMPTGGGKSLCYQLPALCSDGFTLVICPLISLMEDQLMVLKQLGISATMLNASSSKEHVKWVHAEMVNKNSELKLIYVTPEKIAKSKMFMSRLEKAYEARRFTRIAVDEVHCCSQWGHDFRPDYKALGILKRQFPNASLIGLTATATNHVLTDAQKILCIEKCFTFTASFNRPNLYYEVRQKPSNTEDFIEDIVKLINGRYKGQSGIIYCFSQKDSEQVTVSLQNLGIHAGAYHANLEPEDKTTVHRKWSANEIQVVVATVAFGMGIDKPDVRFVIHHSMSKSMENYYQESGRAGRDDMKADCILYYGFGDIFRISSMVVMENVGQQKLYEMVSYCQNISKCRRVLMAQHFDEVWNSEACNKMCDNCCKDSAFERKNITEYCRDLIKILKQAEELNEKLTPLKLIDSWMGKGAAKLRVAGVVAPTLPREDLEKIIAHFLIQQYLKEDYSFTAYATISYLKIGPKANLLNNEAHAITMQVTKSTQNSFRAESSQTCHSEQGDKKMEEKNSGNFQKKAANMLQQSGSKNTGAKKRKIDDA
Sequence of Luciferin 4-monooxygenase (Photinus pyralis) (P08659 whole entry, looked up): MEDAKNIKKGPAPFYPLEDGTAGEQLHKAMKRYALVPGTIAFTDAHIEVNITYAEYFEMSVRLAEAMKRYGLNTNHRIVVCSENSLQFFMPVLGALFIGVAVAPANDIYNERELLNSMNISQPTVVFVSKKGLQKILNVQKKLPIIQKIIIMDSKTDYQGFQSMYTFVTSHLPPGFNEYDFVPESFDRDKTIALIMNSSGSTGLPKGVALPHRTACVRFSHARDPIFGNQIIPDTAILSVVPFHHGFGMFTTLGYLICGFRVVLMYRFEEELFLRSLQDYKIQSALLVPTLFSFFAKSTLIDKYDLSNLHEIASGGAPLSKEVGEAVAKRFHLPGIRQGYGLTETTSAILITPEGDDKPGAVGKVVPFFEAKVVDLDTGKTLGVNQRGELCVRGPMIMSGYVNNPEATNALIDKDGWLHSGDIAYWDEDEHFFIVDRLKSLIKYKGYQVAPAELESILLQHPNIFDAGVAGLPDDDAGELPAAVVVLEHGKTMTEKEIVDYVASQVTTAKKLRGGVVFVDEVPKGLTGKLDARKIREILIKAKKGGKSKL

SMILES: CC(C)C[C@H]1C(=O)N2CCCC2[C@]2(O)O[C@](NC(=O)[C@@H]3C=C4c5cccc6[nH]c(Br)c(c56)C[C@H]4N(C)C3)(C(C)C)C(=O)N12 (stereo partly specified)
- outcome [1]: inactive
- Potency [2]: inactive
- Potency [3]: inactive
- outcome [4]: inactive
- Potency [5]: inactive
- Potency [6]: 9.28 µM (active)
- Potency [7]: 8.28 µM (active)
- Potency [8]: inactive
- outcome [9]: inactive
- outcome [10]: inactive
- activation [11]: 0.625%
- outcome [12]: inactive
- Potency [13]: inactive
- outcome [14]: inactive
- outcome [15]: inactive
- Potency ([16]; parasite line A): 11.2 µM (active)
- Potency ([16]; parasite line B): 5.62 µM (active)
- Potency (3D7): 3.98 µM (active)
- Potency (7G8): 708 nM (active)
- Potency (AA1029): 3.55 µM (active)
- Potency (AS120): 3.55 µM (active)
- Potency (ATS189): 5.01 µM (active)
- Potency (ATS95): 5.01 µM (active)
- Potency (C2A): 11.2 µM (active)
- Potency (CP185): 11.2 µM (active)
- Potency (CP191): 7.94 µM (active)
- Potency (CP192): 16.9 µM (active)
- Potency (CP194): 13.5 µM (active)
- Potency (CP201): 13.5 µM (active)
- Potency (CP203): 9.53 µM (active)
- Potency (CP211): 15.1 µM (active)
- Potency (CP215): 8.49 µM (active)
- Potency (CP217): 7.08 µM (active)
- Potency (CP237): 2 µM (active)
- Potency (CP238): 10 µM (active)
- Potency (CP247): 8.91 µM (active)
